Gal4-VP16 FLuc = Gal4-VP16 reporter inhibition counter-screen; 3.5% of 310,000 active; Potency, µM (titrated, usually from 53.6 µM), without a hit: top-dose activity, negative = inhibition, actives largely listed as inhibitors; Drosophila S2 Gal4-VP16 UAS-luciferase, luminescence, 20 h;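 note: Gal4-VP16 expression switched on by copper sulfate through the metallothionein promoter; nearly all actives have a fitted effect of over 50% in size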
Tau ThT inhib = inhibitors of human tau fibril formation, thioflavin T binding; recombinant tau K18 P301L, heparin-induced fibrillization, ThT fluorescence; 2.1% of 270,000 active; Potency, µM (highest dose often 57.4 µM), for inactives: at the top dose activity, negative = inhibition, hits mostly inhibitors; P10636; AID 1460; note: nearly all actives have a fitted effect of over 55% in size
Target sequence (P10636 561-689 P618L limits assumed): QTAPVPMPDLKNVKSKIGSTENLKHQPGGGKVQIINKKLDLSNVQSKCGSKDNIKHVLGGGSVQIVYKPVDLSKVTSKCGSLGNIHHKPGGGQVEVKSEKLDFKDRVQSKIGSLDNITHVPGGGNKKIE
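Heparin-induced (20 uM) aggregation of recombinant human K18 P301L tau, 15 uM unlabeled with 0.24 uM labeled, pH 7 acetate buffer, 6 hr at 37 C with compound. Fibrils quantified by 30 uM ThT fluorescence after 1 hr ambient incubation.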
RORg inh = blocks mouse ROR gamma transcriptional activity | Drosophila S2 Gal4-RORgamma UAS-luciferase reporter, 20 h | Potency, µM (titrated, usually from 53.6 µM), without a hit: top-dose activity change, negative = inhibition, actives largely listed as inhibitors | 5.4% of 310,000 active; note: nearly all actives have a fitted effect of over 60% in size
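Luminescence from a UAS-regulated Photinus luciferase reporter in stably transfected Drosophila Schneider cells is measured; decreased signal marks ROR gamma inhibition. Fusion expression is induced by 700 uM copper sulfate for 20 hr.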
Tau fibril FP = inhibitors of human tau fibril formation; K18 P301L tau heparin fibrillization, Alexa594 FP, 6 h; Potency, µM (highest dose often 57.7 µM), for the others: top-dose activity, negative = inhibition, actives largely listed as inhibitors; 0.39% of 280,000 active; AID 1468; note: nearly all actives have a fitted effect of over 55% in size
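Read-out: fluorescence polarization of Alexa 594-labeled tau (0.24 uM), 555 nm excitation, 632 nm emission. Mixtures held 15 uM unlabeled K18 P301L, compound and 20 uM heparin, pH 7 acetate buffer, incubated 6 hr at 37 C.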
Tau fluor cs = counter-screen for tau fibril formation inhibitors; tau K18 P301L Alexa594 fluorescence, heparin fibrillization; Potency, µM (titrated, usually from 57.7 µM), for the others: at the highest dose activity change, negative = decrease; 0.93% of 280,000 active; note: nearly all actives have a fitted effect of over 55% in size
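Human tau K18 P301L (15 uM unlabeled, 0.24 uM Alexa 594-labeled) in 100 mM sodium acetate pH 7 with 20 uM heparin, 6 hr at 37 C. ThT 30 uM added, 1 hr ambient; Alexa 594 FP and total fluorescence read at 555/632 nm.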
The depositor's hits bear a star; ? = inconclusive; nt = no result given; [ ] = dose if it differs, or a comment. A selection: hits, their analogues and other compounds. The true share with any hit is near 7.3%. Calls come from the whole dose curve; as a rule, active = well fitted curve in the direction sought with a large enough effect; inconclusive = small, poorly fitted or top-dose-only effect, or another doubt; inactive = no such curve, though single readings can be large; an effect the other way counts as inactive or inconclusive. % is set by controls: 0 for no effect and ±100 for the full control effect; potency is the fitted concentration of half-maximal effect.

SMILES | Gal4-VP16 FLuc | Tau ThT inhib | RORg inh | Tau fibril FP | Tau fluor cs
Cc1[nH]c2ccccc2c1/C=N/NC(=O)C1CC1(c1ccccc1)c1ccccc1 (configuration not stated) | ? | ? | ? | -5.2% | 5.01µM*[quencher]
CCn1c(CNC(=O)COc2ccc(C(C)C)cc2)nnc1SCC(=O)Nc1ccccc1F | ? | -6.7% | -30.3% | 2.3% | -3.8%
S=C(Nc1ccccc1)N1CCCCCCC1 | -4.7% | 4.1% | ? | -10.0% | 3.2%
Cn1c(SCC(=O)NNC(=O)c2ccccc2)nnc1C1CC1 | -3.6% | nt | -17.5% | nt | nt
Cc1ccc(-c2nc3cccnc3s2)cc1NC(=O)C1c2ccccc2Oc2ccccc21 | 11.2µM* | -7.9% | 12.6µM* | -18.7% | -21.9%
CN(C)c1ccc(N=Nc2ccc(S(=O)(=O)O)cc2)c2ccccc12 | -10.1% | 5.01µM* | 2.4% | 2.2% | ?
COc1cc(/C=C/c2ccc3cccc(O)c3n2)c(Br)cc1O | ? | nt | 2.82µM* | nt | nt
O=C(Nc1nc2cc3c(cc2s1)OCO3)c1ccco1 | ? | nt | ? | -8.2% | -25.0%
COc1ccc(CNC(=O)Nc2cccc3ccccc23)cc1 | ? | -1.0% | 1.1% | -9.1% | -6.9%
O=C(COCc1cc(-c2ccco2)on1)Nc1cccc(O)c1 | nt | -4.3% | nt | 5.9% | 0.8%
Cc1nnc(NC(=O)c2ccccc2Oc2ccccc2)s1 | -1.9% | 3.6% | -20.3% | 1.3% | 8.0%
C/C(=N\NC(=O)c1ccncc1)c1cc2ccccc2o1 | -1.0% | -5.6% | ? | -11.4% | 1.9%
CCc1ccccc1NC(=O)CC1Sc2ccc(C(F)(F)F)cc2NC1=O (configuration not stated) | nt | 12.2% | nt | -9.4% | 5.1%
Cc1ccccc1-c1cncnc1NCc1ccccc1 | 2.3% | nt | -22.5% | nt | nt
COc1ccc(OCC(=O)Nc2cccc(OC)c2)cc1 | -5.1% | -14.9% | 31.4% | 1.6% | -7.7%
O=C(Nc1ccccc1)N1CC2(CCN(C(=O)c3cc(C(F)(F)F)cc(C(F)(F)F)c3)CC2)C1 | -4.1% | nt | -5.2% | nt | nt
S=c1[nH]nc(Cc2ccccc2)n1-c1cccc2ccccc12 | ? | -1.2% | 3.98µM* | 0.4% | -6.3%
CCC(C)Cn1c(C)nc2ccccc21 (configuration not stated) | 12.6µM* | 2.0% | 12.6µM* | -8.4% | 3.4%
N#C/C(=C\c1ccc(-c2ccc([N+](=O)[O-])cc2)o1)C(=O)Nc1nc(-c2cccs2)cs1 | 0.7% | 2.24µM* | 8.0% | 7.0% | ?
Cc1c(/C=N/Nc2nc3ccccc3[nH]2)c2ccccc2n1C | ? | nt | 5.01µM* | 17.6% | 14.1µM*[quencher]
CC(C)C(C)(C#N)NC(=O)CSc1nc2scc(-c3ccc(F)cc3)c2c(=O)n1Cc1ccccc1 (configuration not stated) | ? | -8.4% | 17.8µM* | -3.3% | -21.2%
CC(=O)OCC1OC(Oc2cc(OC(C)=O)c3c(=O)cc(-c4ccc(OC(C)=O)c(OC(C)=O)c4)oc3c2)C(OC(C)=O)C(OC(C)=O)C1OC(C)=O (configuration not stated) | 15.8µM* | ? | 25.1µM* | ? | ?
C/C(CC(=O)C(F)(F)F)=N\NC(=O)/C(C#N)=C/N(C)C | ? | -13.4% | 8.91µM* | 3.6% | -4.1%
CCOC(=O)Cn1ncc2c3ccccc3n(CC(=O)OCC)c2c1=O | 1.0% | nt | -0.3% | nt | nt
O=C(Nc1nnc(C2=COCCO2)o1)c1ccc(Br)cc1 | 0.501µM* | nt | 0.794µM* | nt | nt
SMILES | Gal4-VP16 FLuc | Tau ThT inhib | RORg inh | Tau fibril FP | Tau fluor cs
COc1cc(/C=C/C(=O)c2ccc(NS(=O)(=O)c3ccc(C)cc3)cc2)cc(OC)c1O | ? | 11.2µM* | ? | 14.9% | 14.1µM*[quencher]
CC(C)Cc1nnc(NC(=O)CCC(=O)N2CCCCC2)s1 | -3.8% | nt | -1.8% | nt | nt
O=c1c(Br)c(N2CCCC2)cnn1-c1ccccc1 | -19.3% | 2.7% | -11.2% | 1.5% | 5.8%
COc1cc(/C=C(\C#N)c2nc3ccccc3[nH]2)cc(Cl)c1OCc1ccccc1Cl | nt | -2.3% | nt | ? | ?
COc1cc2c(cc1OC)CN(C(=S)NC(=O)c1ccccc1)CC2 | 3.16µM* | -13.3% | 5.62µM* | 3.2%[2.34 µM] | -7.5%
CCCn1c2ccccc2c2cnn(CC(=O)NCc3cc(OC)ccc3OC)c(=O)c21 | nt | 12.9% | nt | -2.1% | 9.4%
COc1ccc(/C(C)=N/Nc2nc3ccccc3nc2C)cc1 | 12.6µM* | 11.2µM* | 2.51µM* | 6.1% | ?

Assay outcomes from PubChem.
